Results: the supplement of paper PMC9950053
Where a name gives a salt, the structure may show the parent alone.

test system: Danio rerio larvae (5 dpf); experiment: 1-h baseline activity (% time moving, periods 1-6) minus DMSO control (percentage points); higher = more locomotor activity than DMSO larvae; conditions: 10 µM; exposure time: 3 h pre-incubation + 3 h imaging
Experimental: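 Wild-type 5 dpf zebrafish larvae (n=48 per drug, 96-well plates, 28.5 °C) were exposed to Tocris FDA-approved library compounds at 10 µM (0.1% DMSO) for 3 h before and 3 h during imaging. Images were taken every 6 s during visual (moving coloured lines) and acoustic stimuli, and larvae were tracked with the DeepLabCut-based Z-LaP Tracker. Each behavioural measure is the treated-group mean minus the DMSO vehicle control mean (n=844), in percentage points. This mapping covers compounds with 4-character plate codes.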

Compound | 1-h baseline activity
CC(=O)NC[C@H]1CN(c2ccc(N3CCOCC3)c(F)c2)C(=O)O1 [Linezolid] | 3.05
CC(C)c1nc(N(C)S(C)(=O)=O)nc(-c2ccc(F)cc2)c1/C=C/[C@@H](O)C[C@@H](O)CC(=O)O [Rosuvastatin calcium] | 2.58
Nc1nc(NC2CC2)c2ncn([C@H]3C=C[C@@H](CO)C3)c2n1 [Abacavir hemisulfate] | 6.96
CC(C)(C(=O)c1cccnc1)c1cccnc1 [Metyrapone] | -9.17
CN1CC2c3ccccc3Oc3ccc(Cl)cc3C2C1 (stereo not given) [Asenapine maleate] | 30.8
CO[C@H]1/C=C/O[C@@]2(C)Oc3c(C)c(O)c4c(O)c(c5c(nc6cc(C)ccn65)c4c3C2=O)NC(=O)/C(C)=C\C=C\[C@H](C)[C@H](O)[C@@H](C)[C@@H](O)[C@@H](C)[C@H](OC(C)=O)[C@@H]1C [Rifaximin] | -1.58
CCC(C)(C)C(=O)O[C@H]1C[C@@H](C)C=C2C=C[C@H](C)[C@H](CC[C@@H]3C[C@@H](O)CC(=O)O3)[C@H]21 [Simvastatin] | 6.15
CCOC(=O)[C@H](CCc1ccccc1)N[C@@H](C)C(=O)N1[C@H](C(=O)O)C[C@@H]2CCC[C@@H]21 [Ramipril] | 1.29
Cc1cn([C@H]2C=C[C@@H](CO)O2)c(=O)[nH]c1=O [Stavudine] | -7.04
CC(C)c1ccc2oc3nc(N)c(C(=O)O)cc3c(=O)c2c1 [Amlexanox] | 5.8
C/C(O)=C(\C#N)C(=O)Nc1ccc(C(F)(F)F)cc1 [Teriflunomide] | -8.94
COc1ccccc1OCCNCC(O)COc1cccc2[nH]c3ccccc3c12 (stereo not given) [Carvedilol] | -12.4
CN1CCC[C@@H]1CCO[C@](C)(c1ccccc1)c1ccc(Cl)cc1 [Clemastine fumarate] | 1.06
Cc1ccsc1C(=CCCN1CCC[C@@H](C(=O)O)C1)c1sccc1C [Tiagabine hydrochloride] | 7.89
C[C@H](Cc1cc2c(c(C(N)=O)c1)N(CCCO)CC2)NCCOc1ccccc1OCC(F)(F)F [Silodosin] | -3.52
NS(=O)(=O)Cc1noc2ccccc12 [Zonisamide] | 2.49
COc1cc2nc(N3CCN(C(=O)C4COc5ccccc5O4)CC3)nc(N)c2cc1OC (stereo not given) [Doxazosin mesylate] | -6.93
OCCN(CCO)c1nc(N2CCCCC2)c2nc(N(CCO)CCO)nc(N3CCCCC3)c2n1 [Dipyridamole] | -3.7
CCOC(=O)C1=C(C)NC(C)=C(C(=O)OC)C1c1cccc(Cl)c1Cl (stereo not given) [Felodipine] | -15.3
Cc1nc(Nc2ncc(C(=O)Nc3c(C)cccc3Cl)s2)cc(N2CCN(CCO)CC2)n1 [Dasatinib] | -12.5

Compound | 1-h baseline activity
C=CC(=O)N1CCC[C@@H](n2nc(-c3ccc(Oc4ccccc4)cc3)c3c(N)ncnc32)C1 [Ibrutinib] | -7.48
COc1ccc([C@@H]2Sc3ccccc3N(CCN(C)C)C(=O)[C@@H]2OC(C)=O)cc1 [Diltiazem hydrochloride] | -4.8
CC[C@H](C)C(=O)O[C@H]1C[C@@H](C)C=C2C=C[C@H](C)[C@H](CC[C@@H]3C[C@@H](O)CC(=O)O3)[C@H]21 [Lovastatin] | -3.77
CN1CCC[C@@H]1Cc1c[nH]c2ccc(CCS(=O)(=O)c3ccccc3)cc12 [Eletriptan hydrobromide] | 2.42
O=C(c1ccc(OCCN2CCCCC2)cc1)c1c(-c2ccc(O)cc2)sc2cc(O)ccc12 [Raloxifene hydrochloride] | -7.31
Cc1nc(-c2ccc(OCC(C)C)c(C#N)c2)sc1C(=O)O [Febuxostat] | -2.75
CC#C[C@]1(O)CC[C@H]2[C@@H]3CCC4=CC(=O)CCC4=C3[C@@H](c3ccc(N(C)C)cc3)C[C@@]21C [Mifepristone] | -3.83
CC(C)(C#N)c1cc(Cn2cncn2)cc(C(C)(C)C#N)c1 [Anastrozole] | 1.59
COC(c1ccccc1)(c1ccccc1)[C@H](Oc1nc(C)cc(C)n1)C(=O)O [Ambrisentan] | 0.292
CN1CC(=O)N2[C@H](c3ccc4c(c3)OCO4)c3[nH]c4ccccc4c3C[C@@H]2C1=O [Tadalafil] | 10.9
CC(CCc1ccc(O)cc1)NCCc1ccc(O)c(O)c1 (stereo not given) [Dobutamine hydrochloride] | -2.47
COCCCOc1cc(C[C@@H](C[C@H](N)[C@@H](O)C[C@H](C(=O)NCC(C)(C)C(N)=O)C(C)C)C(C)C)ccc1OC [Aliskiren hemifumarate] | -5.54
CC(=O)S[C@@H]1CC2=CC(=O)CC[C@]2(C)[C@H]2CC[C@@]3(C)[C@@H](CC[C@@]34CCC(=O)O4)[C@H]12 [Spironolactone] | -0.875
NS(=O)(=O)c1cc(C(=O)O)c(NCc2ccco2)cc1Cl [Furosemide] | 5.77
Cc1nnc(C(C)C)n1C1C[C@H]2CC[C@@H](C1)N2CC[C@H](NC(=O)C1CCC(F)(F)CC1)c1ccccc1 (stereo in doubt) [Maraviroc] | -3.33
N#Cc1ccc(C(c2ccc(C#N)cc2)n2cncn2)cc1 [Letrozole] | -4.77
CC(=O)Oc1ccccc1C(=O)O [Aspirin] | -0.776
CN(CCOc1ccc(NS(C)(=O)=O)cc1)CCc1ccc(NS(C)(=O)=O)cc1 [Dofetilide] | -0.169
Nc1cc(N2CCCCC2)nc(N)[n+]1[O-] [Minoxidil] | 1.13
C[C@]12CCC(=O)C=C1CC[C@@H]1[C@@H]2[C@@H](O)C[C@@]2(C)[C@H]1CC[C@]2(O)C(=O)CO [Hydrocortisone] | 1.95
